Compound activity: PubChem, several laboratories
Sampled rows, rich in hits. Any-hit rate of the full collection: about 4.8%.
hcDAF12 agonist: activators of H. contortus DAF-12 nuclear receptor | HEK293 hcDAF-12 lit1-tk-luc reporter, luminescence; 0% DMSO, 100% Δ7-dafachronic acid | activation, % at 6.8 µM | hit rate 1.4% among 370,000 | AID 652067;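 active = activation above the mean of all tested compounds plus 3 SD, cut at about 5.5% in these data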
DAX1 inh-1: NR0B1 (DAX1) inhibition | P51843 | HEK293 Gal4-DAX1 luciferase reporter, luminescence | inhibition, % at 6.75 µM | hit rate 0.99% among 340,000 | AID 504766;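 active = inhibition above the mean over all tested compounds plus 3 SD, cut at about 4.2% in these data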;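 also: inhibition shows as a rise in luminescence from relieved DAX1 repression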
Target sequence (P51843 207-470 limits assumed): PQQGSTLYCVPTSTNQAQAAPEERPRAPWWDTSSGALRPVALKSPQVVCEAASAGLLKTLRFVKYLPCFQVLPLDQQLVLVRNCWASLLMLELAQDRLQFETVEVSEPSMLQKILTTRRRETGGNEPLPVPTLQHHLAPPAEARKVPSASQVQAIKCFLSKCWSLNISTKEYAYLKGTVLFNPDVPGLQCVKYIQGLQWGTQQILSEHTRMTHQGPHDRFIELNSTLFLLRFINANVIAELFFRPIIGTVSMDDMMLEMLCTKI
ssDAF-12 act: activates DAF-12 receptor from parasite S. stercoralis. HEK293 ssDAF-12/GRIP1 lit1-tk-luc reporter, luminescence; % of 3 µM dafachronic acid response. activation, % at 6.8 µM. hit rate 1% among 370,000;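 active = activation above the mean over all tested compounds plus 3 SD, cut at about 0.9% in these data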
Rev-erbA mod: modulators of human Rev-erb alpha DNA binding; hit rate 0.79% among 370,000; P20393; activity, % at 10 µM; AID 1259318; Rev-erbα–FITC-DNA binding, fluorescence polarization, 90 min;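 active = activity above about 14%, limit read from the data; passing the limit was not always enough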
DAX1 inh-2: DAX1 (NR0B1) inhibition, primary screen; HEK293T StAR-luciferase reporter, SF-1/DAX-1 repression relief; inhibition, % at 6.8 µM; hit rate 1.1% among 370,000;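 active = inhibition above the mean over all tested compounds plus 3 SD, cut at about 3.6% in these data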;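 also: higher inhibition means more luminescence from relief of DAX-1 repression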
hgDAF12 agonist: agonists of H. glycines DAF-12 nuclear receptor | HEK293 GAL4-hgDAF12 UAS-luciferase reporter, agonist luminescence; normalized to butyrate control | activation, % at 6.8 µM | hit rate 1.8% among 370,000;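 active = activation above a cutoff set at the mean of all screened compounds plus 3 SD, cut at about 10% in these data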
Rev-erbA confirm: Rev-erb alpha (human) modulation, hit confirmation | AID 1259319 | hit rate 61% among 3,000 | Rev-erb alpha FITC-DNA binding, fluorescence polarization, 90 min | shares compounds with Rev-erbA mod | activation, % at 25 µM;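 active = activation at or above a set limit, or at least 3 SD above the negative control mean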
RORg DNA counter: RORgamma DNA-binding activity, dose-response counter-screen. IC50, µM. shares compounds with Rev-erbA mod. hit rate 8% among 910. purified RORgamma protein-FITC-DNA binding, fluorescence polarization;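 active = Compounds whose fitted half-maximal concentration for disrupting protein-DNA binding is below 10 micromolar; the record names Rev-erb in its text, so the target is in doubt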
Each line names hits and unclear results; the compound was inactive in the other large screens (follow-up assays come after a bar, where shown).

O=C(Nc1cccc(C(F)(F)F)c1)c1cc(Br)cc2c1OCC2	Rev-erbA mod 28 | Rev-erbA confirm 31 | RORg DNA counter 4.5
CN1CCN(c2ccccc2NC(=O)c2ccc(N3CCCC3)c([N+](=O)[O-])c2)CC1	Rev-erbA mod 16.1 | Rev-erbA confirm inactive
CCOC(=O)C1=CCN(S(=O)(=O)c2ccc([N+](=O)[O-])cc2)C1c1ccc(C)cc1 (stereo not drawn)	none (no result: DAX1 inh-1)
O=C(c1cc2cc(Br)ccc2[nH]1)N1CCc2ccccc21	Rev-erbA mod 49 | Rev-erbA confirm 54 | RORg DNA counter inactive
COC(=O)CCC(=O)N1C2=NC3=C(C(=O)N(Cc4ccc5c(c4)OCO5)C3=O)C3N(C)c4ccccc4[C@]23C[C@H]1CO (stereo partly drawn)	none (no result: DAX1 inh-1)
COc1ccc(C)cc1NC(=O)c1sc2ncn(CC(=O)N3CCCCC3)c(=O)c2c1C	Rev-erbA mod 29.4 | Rev-erbA confirm 24.0
CC(C)C(=O)Nc1cc(S(=O)(=O)N2CCOCC2)ccc1N1CCCCC1	none
COc1ccc(C(=O)c2c(-c3ccc(OC)cc3)oc3ccc(-c4ccc(OC)nc4)cc23)cc1	Rev-erbA mod 17.1 | Rev-erbA confirm inactive
Cc1cc(Br)cn2c(Cc3ccccc3C(F)(F)F)c(-c3cccc(Cl)c3)nc12	Rev-erbA mod 24 (no result: DAX1 inh-1) | Rev-erbA confirm inactive
O=C(OCC(=O)N1CCN(S(=O)(=O)c2ccc(Cl)cc2)CC1)c1cc(Br)ccc1O	Rev-erbA mod 121 | Rev-erbA confirm 80 | RORg DNA counter inactive
O=C(N[C@@H]1CC[C@H]2SC[C@H](C(=O)O)N2C1=O)OCC1c2ccccc2-c2ccccc21	none (no result: DAX1 inh-1)
C/C=C(/C(=C/C)c1ccc(O)cc1)c1ccc(O)cc1	Rev-erbA mod 30.8 | Rev-erbA confirm 40.3 | RORg DNA counter inactive
Cc1ccc(/C=N/NC(=O)C(O)c2ccccc2)o1 (stereo not drawn)	none
Cc1cc(Br)cn2c(Cc3cccc(F)c3)c(-c3cccc(Cl)c3)nc12	Rev-erbA mod 19 (no result: DAX1 inh-1) | Rev-erbA confirm inactive
O=C(Nc1ccc(Cl)cc1)C1=Cc2cc(Cl)ccc2OC1	none
CCOC(=O)c1c(-c2ccc(-c3ccccc3)cc2)csc1NC(=O)c1cccc(N2C(=O)CCC2=O)c1	Rev-erbA mod 43 | Rev-erbA confirm 29
CCC(CC)C1=NN2C(=N)/C(=C\c3cc(C)n(-c4cccc(C)c4)c3C)C(=O)N=C2S1	Rev-erbA mod 32.0 | Rev-erbA confirm inactive
COc1ccc(CN2CN3Cc4ccc(C)cc4C3CS2(=O)=O)cc1 (stereo not drawn)	none (no result: DAX1 inh-1)
Cc1onc(-c2ccccc2)c1C(=O)Nc1cc(C(F)(F)F)ccc1N1CCOCC1	Rev-erbA mod 22 | Rev-erbA confirm 33
COc1ccc(C(F)(F)F)cc1NC(=O)C(OC(=O)CNC(=O)c1ccccc1)c1ccccc1 (stereo not drawn)	none (no result: DAX1 inh-1, DAX1 inh-2)
O=C(COC(=O)CN1C(=O)C2CCCCC2C1=O)Nc1cc(S(=O)(=O)N2CCOCC2)ccc1Cl (stereo not drawn)	none
COc1ccc(-c2noc(COc3ccc4ccccc4c3Br)n2)cc1OC	Rev-erbA mod 29 | Rev-erbA confirm 17
CN(Cc1ccccc1)C(=O)c1cccc(NC(=O)Cc2cccc(NC(=O)C3CCN(C(=O)CCc4ccccc4)CC3)c2)c1	none (no result: DAX1 inh-1)
O=C(N[C@H](Cc1ccccc1)C(=O)N1CCN(c2ncccn2)CC1)[C@H]1O[C@@H](n2ccc(=O)[nH]c2=O)[C@H](O)[C@@H]1O	none (no result: DAX1 inh-1)
CCN1/C(=C/c2ccc3cc(C)ccc3[n+]2CC)Sc2cc(C)c(C)cc21	Rev-erbA mod 20 | Rev-erbA confirm 22
CCC(=O)c1ccc(OCc2ccc(C(=O)c3ccccc3)cc2)cc1	Rev-erbA mod 70 | Rev-erbA confirm 149 | RORg DNA counter inactive
COc1ccc2c(c1)c(=O)oc1c(C)c(OCC(=O)N3CCc4ccccc4C3)ccc12	Rev-erbA mod 20.0 | Rev-erbA confirm inactive
CC(=O)Nc1ccc(NC(=O)c2cc(-c3ccc(C)c(C)c3O)n[nH]2)cc1	none
CCC(=O)c1cn(CC(=O)Nc2ccccc2Cl)c2ccccc12	Rev-erbA mod 80 | Rev-erbA confirm 44 | RORg DNA counter inactive
O=S1(=O)CC(N2CCCC2)CN1 (stereo not drawn)	none (no result: DAX1 inh-1)
O=C(CSc1nc2c(c(C(F)(F)F)n1)CCc1ccccc1-2)NCc1ccccc1	Rev-erbA mod 97.5 | Rev-erbA confirm 40.3 | RORg DNA counter inactive
COc1ccc(OC)c(C2NC(=O)c3sc(=S)n(-c4ccccc4)c3N2)c1 (stereo not drawn)	Rev-erbA mod 38.9 | Rev-erbA confirm inactive
Cn1c(SCC(=O)Nc2ccccc2F)nnc1-c1cc2ccccc2o1	Rev-erbA mod 26 | Rev-erbA confirm inactive
COC(=O)C1CN(Cc2cn(CCC3OCCO3)nn2)CCS(=O)(=O)N1Cc1ccc(Cl)cc1 (stereo not drawn)	none (no result: DAX1 inh-1)
S=c1[nH]ncn2c1cc1oc3ccccc3c12	Rev-erbA mod 33.7 | Rev-erbA confirm 20.0
CCOC(=O)Nc1ccc2c(c1)[C@@]1(CC(=O)N(CC(C)C)C1c1ccccc1)C(=O)N2C (stereo partly drawn)	none (no result: DAX1 inh-1)
CN(Cc1ccccc1)C(=O)OCc1cn(Cc2cccc(F)c2)nn1	none (no result: DAX1 inh-1)
N=C1/C(=C\c2ccc(OC(=O)c3ccccc3)cc2)C(=O)N=C2SC(N3CCOCC3)=NN12	none
CCOC(=O)[C@]12CCCC3=C1N(CCC3)C(=O)[C@@H](CC(=O)NCc1ccc(C)o1)C2	none (no result: DAX1 inh-1)
Cc1ccc(CNc2nc3ccccc3n3nnnc23)cc1	Rev-erbA mod 115 | Rev-erbA confirm 71 | RORg DNA counter inactive
Cc1cc(Br)cn2c(Cc3cccc(F)c3)c(-c3ccc(C#N)cc3)nc12	Rev-erbA mod 27 (no result: DAX1 inh-1) | Rev-erbA confirm 13
Cc1ccc(OCC(=O)O/N=C(\N)c2ccncc2)cc1C	Rev-erbA mod 22.5 | Rev-erbA confirm inactive
CCOC(=O)CC[C@@]1(C(=O)OCC)C[C@@H](CC(=O)NCc2ccc(OC)c(OC)c2)C(=O)N2CCCC=C21	none (no result: DAX1 inh-1)
NC(=O)c1c(NC(=O)c2cccnc2)sc2c1CCCC2	none (no result: DAX1 inh-1)
O=C1c2ccccc2NC(c2ccccc2O)N1O (stereo not drawn)	none
Cc1ccc(C(c2sc3nc(C)nn3c2O)N2CCN(CCO)CC2)cc1 (stereo not drawn)	Rev-erbA mod 17.0 | Rev-erbA confirm inactive
Cc1ccc(NC(=S)/N=C(\N)Nc2nc(C)c3cc(C)c(C)cc3n2)cc1C	Rev-erbA mod 27 | Rev-erbA confirm inactive
CN(C)c1ccc(/C=C(/C(=O)c2ccc(Cl)cc2Cl)n2cncn2)cc1	Rev-erbA mod 21.2 | Rev-erbA confirm 17.8
COC(=O)C1CN(Cc2ccccc2)CCS(=O)(=O)N1Cc1cn(Cc2ccccc2)nn1 (stereo not drawn)	none (no result: DAX1 inh-1)
C#CCNC(=O)C[C@@H]1C(=O)N(CCc2ccc(Cl)cc2)C2=CCCCC[C@]21C(=O)OC	none (no result: DAX1 inh-1)
C=CCN(C)C(C#Cc1ccccc1)c1ccccc1C(F)(F)F (stereo not drawn)	none (no result: DAX1 inh-1, DAX1 inh-2)
COC(=O)[C@H]1C[C@@]2(N3CCCCC3)c3ccccc3N(S(=O)(=O)c3ccccc3)[C@H]2N1	none (no result: DAX1 inh-1)
